Assay outcomes from PubChem.
EBV LMP1 NFkB: inhibitors of Epstein-Barr LMP1-induced NF-kappaB reporter; LMP1-induced NF-kappaB luciferase reporter cells, luminescence; inhibition, % at 12.5 µM; hit rate 0.69% among 350,000; in the data active means inhibition above about 41%
Peg3 promoter: Peg3 promoter activity inhibition; HeLa PEG-Prom luciferase reporter, luminescence, overnight; inhibition, % at 20 µM; AID 588405; hit rate 1.7% among 360,000;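 active means inhibition of at least 50% at 20 µM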
PAX8 reporter: lowers PAX8-driven luciferase in RMG-I cells | RMG-I TPO-luciferase reporter, SteadyGlo, 24 h | inhibition, % at 12.6 µM | hit rate 1.2% among 360,000;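 active means mean replicate inhibition at least 60% with every replicate also reaching 60%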;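 further: luciferase light reporting Pax8 driven TPO promoter activity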
Shn3 3UTR inh: inhibitors of Schnurri-3 3'UTR reporter in osteoblasts | inhibition, % at 12.5 µM | AID 588674 | Clone20 osteoblast Shn3 3'UTR firefly luciferase, 24 h | hit rate 0.52% among 360,000;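 active means mean inhibition of at least 75% with every replicate also reaching 75%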
HIF-2a inh: HIF-2a inhibition. 786-0 RCC cells HIF-2a reporter, luciferase luminescence, overnight. hit rate 0.72% among 360,000. inhibition, % at 18.8 µM;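 active means inhibition of the luminescence signal of 40% or more relative to plate controls, in a single-dose primary screen at 18.75 µM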
TRPM1 prom inh: MITF TRPM1 promoter inhibition in SK-MEL-5 cells | SK-MEL-5 TRPM1 promoter luciferase, 24 h | inhibition, % at 12.5 µM | hit rate 0.83% among 330,000;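 active means mean inhibition across replicates of 60% or more, whatever share of single replicates reaches that level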
Each line names hits and unclear results; the compound was inactive in the other large screens. Only some compounds are listed: those with a hit (about 2.8% of all), similar ones and a draw of the others.

CCc1ccc(S(=O)(=O)Nc2cc(SCC(=O)O)c(O)c3ccccc23)cc1	none
COc1cc2nc(SCc3ccc(C(F)(F)F)cc3)n(Cc3cccs3)c(=N)c2cc1OC	none (no result: PAX8 reporter)
COc1ccc([Si](C)(C)[C@@H]2[C@@H](CCO)O[C@]3(C(=O)N(c4ccccc4)c4ccccc43)[C@H]2C)cc1	PAX8 reporter 93.1 (no result: EBV LMP1 NFkB, Peg3 promoter, Shn3 3UTR inh, HIF-2a inh, TRPM1 prom inh)
C[C@H](CO)N1C[C@H](C)[C@H](CN(C)Cc2ccc(-c3ccccc3)cc2)Oc2ccc(NC(=O)CCCN(C)C)cc2C1=O	none (no result: EBV LMP1 NFkB, Peg3 promoter, Shn3 3UTR inh, HIF-2a inh, TRPM1 prom inh)
C=C1CCC2C(C)(C)[C@H](O)CC[C@@]2(C)[C@@H]1COc1cc(=O)oc2ccccc12 (stereo not given in full)	none (no result: PAX8 reporter)
COc1ccc(-c2cn(CC[C@H]3CC[C@@H](NC(=O)Cc4ccccn4)[C@@H](CO)O3)nn2)cc1	PAX8 reporter 87.7 (no result: EBV LMP1 NFkB, Peg3 promoter, Shn3 3UTR inh, HIF-2a inh, TRPM1 prom inh)
CCN=c1scc(-c2cccs2)n1/N=C/c1cc(OC)ccc1O	none
Cc1ncc(CO)c2cc(C(=O)Nc3cccc(F)c3)c(=Nc3cccc(C(N)=O)c3)oc12	none
Cc1cc(=O)[nH]c(N/N=C/c2ccco2)n1	none (no result: PAX8 reporter)
C[C@H]1CCCCO[C@H](CN(C)C(=O)Nc2cccc3ccccc23)[C@@H](C)CN([C@@H](C)CO)C(=O)c2cc(NC(=O)CCC(F)(F)F)ccc2O1	PAX8 reporter 71 (no result: EBV LMP1 NFkB, Peg3 promoter, Shn3 3UTR inh, HIF-2a inh, TRPM1 prom inh)
CC(C)(C)OC(=O)NCc1ccc(CNC(=O)c2[nH]cnc2C(=O)N[C@@H](Cc2ccccc2)C(=O)OC(C)(C)C)cc1	PAX8 reporter 76
CC1C=NC(S(=O)(=O)N2CC[C@H]3[C@@H](CO)N(C)c4ccc(-c5ccc(F)cc5)cc4[C@H]32)=N1 (stereo not given in full)	none (no result: EBV LMP1 NFkB, Peg3 promoter, Shn3 3UTR inh, HIF-2a inh, TRPM1 prom inh)
CC1(C)CC(=O)C=C(C#CC2(O)CCCCC2)C1	PAX8 reporter 109 (no result: TRPM1 prom inh)
C[C@H](NC(=O)c1ccco1)C(=O)Nc1ccc2c(c1)OCO2	none
Cc1ccc(NNC(=O)C(O)(c2cccc(C(F)(F)F)c2)c2cccc(C(F)(F)F)c2)cc1	Peg3 promoter 67
COC(=O)c1ccccc1NC1=C/C(=N\S(=O)(=O)c2ccc(C(=O)O)cc2)c2ccccc2C1=O	Peg3 promoter 105, TRPM1 prom inh 90 (no result: PAX8 reporter)
O=C(CCCN1C(=O)/C(=C/c2ccccc2Cl)SC1=S)NNC(=O)c1ccccc1	HIF-2a inh 90
O=C(CCc1ccccc1)NC(=S)Nc1cccc(C(=O)O)c1	none
O=C(Nc1ccc2oc(-c3cccnc3)nc2c1)c1ccc(Br)o1	none (no result: PAX8 reporter)
CSc1ccccc1OCc1cc(C(=O)N2CCC[C@H]2C(N)=O)no1	EBV LMP1 NFkB 63.4
COc1ccc(/C=N/NC(=O)Nc2cccc3nsnc23)cc1OC	PAX8 reporter 86.3
C=CCN1C(=O)[C@@]2(O[C@@H](CCO)[C@H]([Si](C)(C)c3ccc(OC)cc3)[C@H]2C)c2cc(N3CCC3=O)ccc21	none (no result: EBV LMP1 NFkB, Peg3 promoter, Shn3 3UTR inh, HIF-2a inh, TRPM1 prom inh)
COc1cc2nc(SCc3ccc(Cl)cc3Cl)n(Cc3cccs3)c(=N)c2cc1OC	none (no result: PAX8 reporter)
C/C=C/c1ccc([C@H]2[C@@H](CO)N(C(=O)CC)[C@H]2CNC(=O)CC2CC2)cc1	none (no result: EBV LMP1 NFkB, Peg3 promoter, Shn3 3UTR inh, HIF-2a inh, TRPM1 prom inh)
CN(C)C(=O)c1ccc(-c2ccc([C@@H]3[C@@H](C#N)N(C(=O)C4CCCCC4)[C@H]3CO)cc2)cc1	none (no result: EBV LMP1 NFkB, Peg3 promoter, Shn3 3UTR inh, HIF-2a inh, TRPM1 prom inh)
CC(C)(C)OC(=O)NCc1ccc(CNC(=O)c2nc[nH]c2C(=O)NCc2ccccc2)cc1	none
C[C@@H]1CCCCO[C@H](CN(C)C(=O)Nc2ccc(C(F)(F)F)cc2)[C@@H](C)CN([C@@H](C)CO)C(=O)c2cc(NS(=O)(=O)c3ccc(Cl)cc3)ccc2O1	PAX8 reporter 92.3 (no result: EBV LMP1 NFkB, Peg3 promoter, Shn3 3UTR inh, HIF-2a inh, TRPM1 prom inh)
COc1cc(-c2noc(C)c2-c2ccc(N(C)C)nc2)cc(OC)c1OC	PAX8 reporter 74.2, TRPM1 prom inh inconclusive
O=S(=O)(N[C@@H]1CC[C@H](CCn2cc(C3(O)CCCC3)nn2)O[C@H]1CO)c1ccc(Cl)cc1	none (no result: EBV LMP1 NFkB, Peg3 promoter, Shn3 3UTR inh, HIF-2a inh, TRPM1 prom inh)
Cc1ccc(OCc2nnc(SCc3cc(=O)[nH]c4ccccc34)n2-c2ccccc2)cc1	none
